Data reported in PubChem BioAssay.
For some assays here: Measured potencies and affinities stand elsewhere. Calls of active or inactive are those of the source. Unless noted, the rule behind the calls is not given here.

Key:
[1] = antimalarial activity against Dd2 strain (AID 2302;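 active = growth inhibition above 50% at the single 2 µM test dose, taken to imply half-maximal potency below 2 µM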;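 note: 0% = DMSO untreated growth and 100% = chloroquine plus artemisinin killed control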); conditions: P. falciparum Dd2 in RBCs, LDH growth readout, 72 h; at 2 µM; stronger effect = higher value
[2] = HepG2 cytotoxicity, primary screen, cytotoxicity control for P. falciparum antimalarial project, cell-based, ATP luminescence (AID 2303;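 active = inhibition above 50%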;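 note: 0% = DMSO wells and 100% = digitonin-killed cells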); conditions: HepG2 viability, 24-48 h, at 10 µM, stronger effect = higher value
[3] = target: L-lactate dehydrogenase (Plasmodium falciparum (isolate CDC / Honduras)) (UniProt Q27743); assay: PfLDH activity inhibition – cell lysate, 3D7 strain, counter-screen for P. falciparum growth inhibition project (AID 2304);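 note: 0% = vehicle and 100% = reference inhibitor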; conditions: P. falciparum 3D7 crude extract, LDH APAD/NBT absorbance; at 2 µM; stronger effect = higher value
[4] = inhibition of 3D7 malaria parasite growth – strain 3D7 (AID 2306);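 note: 0% = DMSO wells and 100% = chloroquine plus artemisinin control wells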; conditions: P. falciparum 3D7 erythrocytic growth, LDH absorbance, 72 h; at 2 µM; stronger effect = higher value
[5] = target: Calcium-dependent protein kinase 1 (Plasmodium falciparum (isolate 3D7)) (UniProt P62344); assay: PfCDPK1 kinase inhibitors, biochemical, TCAMS library (AID 1159585; cut-off not given, nearly all actives have IC50 up to about 0.98 µM;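 note: inhibitors leave more ATP so luminescence rises with inhibition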); conditions: recombinant PfCDPK1, Kinase-Glo ATP depletion luminescence
[6] = target: Plasmodium falciparum protein kinase 6 (PK6, PF3D7_1337100) (UniProt Q8IDW1); assay: PfPK6 kinase inhibitors, biochemical, TCAMS library (AID 1159586); conditions: recombinant PfPK6, Kinase-Glo ATP depletion luminescence
[7] = target: Protein kinase 7 (PK7), Plasmodium falciparum 3D7 (PF3D7_0213400) (UniProt Q7YTF7); assay: inhibition of Plasmodium PK7 catalytic activity – biochemical, TCAMS antimalarial set, Kinase-Glo luminescence (AID 1159587); conditions: recombinant PfPK7, Kinase-Glo ATP depletion luminescence
[8] = target: Calcium-dependent protein kinase 4 (Plasmodium falciparum (isolate 3D7)) (UniProt Q8IBS5); assay: PfCDPK4 kinase inhibitors, biochemical, TCAMS library (AID 1159588; cut-off not given, nearly all actives have IC50 up to about 0.91 µM); conditions: recombinant PfCDPK4, Kinase-Glo ATP depletion luminescence
Sequence of Calcium-dependent protein kinase 4 (Plasmodium falciparum (isolate 3D7)) (Q8IBS5 whole entry, looked up): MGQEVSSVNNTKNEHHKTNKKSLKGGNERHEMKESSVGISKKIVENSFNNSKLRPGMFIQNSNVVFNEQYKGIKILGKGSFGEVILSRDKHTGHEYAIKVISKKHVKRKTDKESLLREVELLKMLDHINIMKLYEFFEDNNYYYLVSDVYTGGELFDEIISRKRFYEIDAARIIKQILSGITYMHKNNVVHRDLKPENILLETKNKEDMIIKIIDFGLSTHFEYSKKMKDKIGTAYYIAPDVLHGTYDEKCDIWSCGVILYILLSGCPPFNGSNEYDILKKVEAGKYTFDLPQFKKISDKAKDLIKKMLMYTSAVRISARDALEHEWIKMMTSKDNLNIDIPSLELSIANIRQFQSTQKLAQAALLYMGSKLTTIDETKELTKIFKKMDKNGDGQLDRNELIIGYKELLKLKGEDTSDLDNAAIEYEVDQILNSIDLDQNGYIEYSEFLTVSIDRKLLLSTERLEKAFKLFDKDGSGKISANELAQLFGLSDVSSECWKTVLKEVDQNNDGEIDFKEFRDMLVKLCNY

Sequence of L-lactate dehydrogenase (Plasmodium falciparum (isolate CDC / Honduras)) (Q27743 whole entry, looked up): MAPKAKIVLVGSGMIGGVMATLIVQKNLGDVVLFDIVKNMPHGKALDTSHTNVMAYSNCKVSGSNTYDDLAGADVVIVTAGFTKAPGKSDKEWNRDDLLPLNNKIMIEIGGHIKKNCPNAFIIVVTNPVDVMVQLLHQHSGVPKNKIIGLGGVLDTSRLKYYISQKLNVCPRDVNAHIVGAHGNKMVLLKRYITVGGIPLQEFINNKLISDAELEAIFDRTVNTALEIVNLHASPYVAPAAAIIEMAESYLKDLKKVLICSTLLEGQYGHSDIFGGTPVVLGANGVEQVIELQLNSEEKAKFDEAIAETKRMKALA
Sequence of Protein kinase 7 (PK7), Plasmodium falciparum 3D7 (PF3D7_0213400) (Q7YTF7 1-343): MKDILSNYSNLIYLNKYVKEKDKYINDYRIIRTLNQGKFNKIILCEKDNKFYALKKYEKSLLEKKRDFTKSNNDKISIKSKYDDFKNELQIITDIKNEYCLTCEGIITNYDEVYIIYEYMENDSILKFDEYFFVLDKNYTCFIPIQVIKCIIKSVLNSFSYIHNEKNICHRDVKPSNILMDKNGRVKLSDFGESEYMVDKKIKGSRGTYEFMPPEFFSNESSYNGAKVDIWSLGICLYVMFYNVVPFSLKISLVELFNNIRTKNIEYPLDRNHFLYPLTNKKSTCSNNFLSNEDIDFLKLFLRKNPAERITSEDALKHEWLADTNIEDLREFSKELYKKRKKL
Sequence of Calcium-dependent protein kinase 1 (Plasmodium falciparum (isolate 3D7)) (P62344 whole entry, looked up): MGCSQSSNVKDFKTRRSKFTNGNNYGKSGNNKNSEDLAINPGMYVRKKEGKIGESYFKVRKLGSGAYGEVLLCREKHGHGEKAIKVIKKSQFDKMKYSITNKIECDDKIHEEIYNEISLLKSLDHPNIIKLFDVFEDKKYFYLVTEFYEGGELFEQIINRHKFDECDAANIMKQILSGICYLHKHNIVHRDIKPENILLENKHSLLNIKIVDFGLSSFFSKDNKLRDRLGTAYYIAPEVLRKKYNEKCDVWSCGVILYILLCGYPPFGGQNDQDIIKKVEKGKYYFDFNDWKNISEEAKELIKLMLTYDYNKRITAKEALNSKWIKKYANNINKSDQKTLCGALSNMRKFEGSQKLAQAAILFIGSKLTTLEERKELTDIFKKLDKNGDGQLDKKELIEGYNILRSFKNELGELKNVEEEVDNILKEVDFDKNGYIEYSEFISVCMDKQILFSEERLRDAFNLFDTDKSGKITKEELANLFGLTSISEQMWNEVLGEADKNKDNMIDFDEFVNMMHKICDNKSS
Sequence of Plasmodium falciparum protein kinase 6 (PK6, PF3D7_1337100) (Q8IDW1 1-305): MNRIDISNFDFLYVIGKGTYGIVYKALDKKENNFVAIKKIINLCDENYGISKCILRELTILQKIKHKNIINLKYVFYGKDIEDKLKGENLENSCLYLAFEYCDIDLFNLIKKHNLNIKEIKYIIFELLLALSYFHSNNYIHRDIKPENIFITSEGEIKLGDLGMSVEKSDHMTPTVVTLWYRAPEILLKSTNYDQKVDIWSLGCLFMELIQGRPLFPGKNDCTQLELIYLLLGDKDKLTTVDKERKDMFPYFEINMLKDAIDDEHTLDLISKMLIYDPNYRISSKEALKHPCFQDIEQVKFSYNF

COc1ccc2ncc(F)c([C@@H](O)CN3CCC(NCc4cc(C#N)c5c(c4)CCO5)CC3)c2n1
active: growth inhibition [1] 50% | growth inhibition [4] 92%
inactive: inhibition [2] 15% | inhibition [3] 4% | outcome [5] | outcome [6] | outcome [7] | outcome [8]

Cc1ccnc(NC(c2cccc(Cl)c2Cl)c2ccc3cccnc3c2O)c1 (stereo not given)
active: growth inhibition [4] 86%
inactive: growth inhibition [1] 38% | inhibition [2] 46% | inhibition [3] 7% | outcome [5] | outcome [6] | outcome [7] | outcome [8]

CC(=O)Nc1ncc(C(=O)Nc2cccc(-c3cccc(-c4nc5c(C)cccc5[nH]4)c3)c2)s1
active: growth inhibition [1] 64% | growth inhibition [4] 94%
inactive: inhibition [2] 15% | inhibition [3] 4% | outcome [5] | outcome [6] | outcome [7] | outcome [8]

CCCCc1ccc(S(=O)(=O)Nc2ccc3c(c2)CCN(Cc2c[nH]c4cnccc24)CC3)cc1
active: growth inhibition [4] 99%
inactive: growth inhibition [1] 12% | inhibition [2] 41% | inhibition [3] -5% | outcome [5] | outcome [6] | outcome [7] | outcome [8]

CCS(=O)(=O)Nc1ccc2[nH]cc(C3CCN(CCC4CCN(C(=O)/C=C/c5ccc(Cl)c(Cl)c5)CC4)CC3)c2c1
inactive: inhibition [2] 34% | inhibition [3] -2% | outcome [5] | outcome [6] | outcome [7] | outcome [8]
active: growth inhibition [1] 94% | growth inhibition [4] 99%

Cn1cccc1CCNCc1ccc(-c2cccc(-c3nc4ccc(F)cc4[nH]3)c2)cc1
inactive: growth inhibition [1] 43% | inhibition [2] -2% | inhibition [3] 1% | outcome [5] | outcome [6] | outcome [7] | outcome [8]
active: growth inhibition [4] 93%

Cc1cccc2[nH]c(-c3cccc(-c4ccc(NC(=O)NCc5ccccc5)cc4)c3)nc12
active: growth inhibition [4] 101%
inactive: growth inhibition [1] 47% | inhibition [2] 35% | inhibition [3] -2% | outcome [5] | outcome [6] | outcome [7] | outcome [8]

CN(C)CCCOc1ccc(CCNCc2cccc(Oc3ccc(Cl)cc3)c2)cc1
inactive: growth inhibition [1] 26% | inhibition [3] -4% | outcome [5] | outcome [6] | outcome [7] | outcome [8]
active: inhibition [2] 57% | growth inhibition [4] 94%

Cc1ccc(Nc2nc(C)cc(Nc3cccc(NS(C)(=O)=O)c3)n2)cc1
active: growth inhibition [4] 96%
inactive: growth inhibition [1] 8% | inhibition [2] -3% | inhibition [3] 0% | outcome [5] | outcome [6] | outcome [7] | outcome [8]

CN1CCN(C(=O)CN2CCC3(CCC2=O)NC(=O)c2ccccc2O3)CC1 (stereo not given)
active: growth inhibition [1] 98% | growth inhibition [4] 99%
inactive: inhibition [2] -7% | inhibition [3] 2% | outcome [5] | outcome [6] | outcome [7] | outcome [8]

C[C@@H](CC1CCCCC1)OC(=O)N[C@H]1CCN(C#N)C1
inactive: inhibition [2] 7% | inhibition [3] 1% | outcome [5] | outcome [6] | outcome [7] | outcome [8]
active: growth inhibition [1] 83% | growth inhibition [4] 95%

CC(C)(C)Nc1nc(Nc2cccc([N+](=O)[O-])c2)nc(-n2ccnc2)n1
inactive: growth inhibition [1] 41% | inhibition [2] 10% | inhibition [3] -9% | outcome [5] | outcome [6] | outcome [7] | outcome [8]
active: growth inhibition [4] 98%

O=C(CCOc1ccccc1)NCC1CCCO1 (stereo not given)
active: growth inhibition [4] 92%
inactive: growth inhibition [1] -11% | inhibition [2] -10% | inhibition [3] -3% | outcome [5] | outcome [6] | outcome [7] | outcome [8]

CCOc1ccc(Br)cc1/C=C/C(=O)Nc1ccc2c(c1)CCCN(C)C2
active: growth inhibition [4] 90%
inactive: growth inhibition [1] 17% | inhibition [2] 40% | inhibition [3] -1% | outcome [5] | outcome [6] | outcome [7] | outcome [8]

O=C(/C=C/c1ccc(Cl)c(Cl)c1)NCCCCCN1CCC(NC(=O)Nc2ccc([N+](=O)[O-])cc2)CC1
inactive: growth inhibition [1] 2% | inhibition [2] 20% | inhibition [3] 2% | outcome [5] | outcome [6] | outcome [7] | outcome [8]
active: growth inhibition [4] 102%

COC(=O)c1cccc(CNCc2cccc(-c3ccc(-c4nc5ccccc5[nH]4)s3)c2)c1
inactive: inhibition [2] -2% | inhibition [3] -6% | outcome [5] | outcome [6] | outcome [7] | outcome [8]
active: growth inhibition [1] 59% | growth inhibition [4] 93%

c1ccc(CN2CCC(NCc3cccc(-c4cncc5ccccc45)c3)CC2)cc1
inactive: growth inhibition [1] 11% | inhibition [2] 29% | inhibition [3] 3% | outcome [5] | outcome [6] | outcome [7] | outcome [8]
active: growth inhibition [4] 92%

CCN(CC)CCOc1ccc(N(Cc2ccc(C(C)(C)C)cc2)C(=O)c2ccc(Cc3ccccc3)cc2)cc1OC
active: growth inhibition [1] 73% | growth inhibition [4] 99%
inactive: inhibition [2] 5% | inhibition [3] 0% | outcome [5] | outcome [6] | outcome [7] | outcome [8]

O=C(Cn1c(CCc2cccc(F)c2F)cc(=O)c2ccccc21)N(CCN1CCCCC1)Cc1ccc(-c2ccc(C(F)(F)F)cc2)cc1
active: growth inhibition [1] 59% | growth inhibition [4] 101%
inactive: inhibition [2] 9% | inhibition [3] -6% | outcome [5] | outcome [6] | outcome [7] | outcome [8]

O=C(/C=C/c1ccc(Cl)c(Cl)c1)N1CCN(C(=O)Nc2cccc(C(F)(F)F)c2)CC1
active: growth inhibition [1] 100% | inhibition [2] 53% | growth inhibition [4] 99%
inactive: inhibition [3] 4% | outcome [5] | outcome [6] | outcome [7] | outcome [8]

OCCn1c(CNCCCNc2nc3ccccc3[nH]2)cc2c(Cl)cc(Cl)cc21
active: growth inhibition [4] 95%
inactive: growth inhibition [1] 0% | inhibition [2] 29% | inhibition [3] -6% | outcome [5] | outcome [6] | outcome [7] | outcome [8]

O=C(NCCCN(Cc1ccc(F)cc1)c1ccccn1)C(c1cc2ccccc2o1)N1CCN(C(c2ccccc2)c2ccccc2)CC1 (stereo not given)
inactive: inhibition [2] 14% | inhibition [3] 1% | outcome [5] | outcome [6] | outcome [7] | outcome [8]
active: growth inhibition [1] 53% | growth inhibition [4] 97%

COc1ccc(NC(=O)Nc2ccc(-c3cccc(-c4nc5ccccc5[nH]4)c3)cc2)cc1
inactive: growth inhibition [1] 41% | inhibition [2] 44% | inhibition [3] 3% | outcome [5] | outcome [6] | outcome [7] | outcome [8]
active: growth inhibition [4] 99%

COc1ccc2ncc(F)c([C@H](O)CN3CCC(NCc4ccc5c(c4)OCCO5)CC3)c2c1
active: growth inhibition [1] 99% | growth inhibition [4] 102%
inactive: inhibition [2] 1% | inhibition [3] -5% | outcome [5] | outcome [6] | outcome [7] | outcome [8]

CC(C)(C)c1ccc(CN2CCC(CNC(=O)c3cc(-c4ccccc4C(F)(F)F)cs3)C2)cc1 (stereo not given)
active: inhibition [2] 61% | growth inhibition [4] 92%
inactive: growth inhibition [1] 11% | inhibition [3] -3% | outcome [5] | outcome [6] | outcome [7] | outcome [8]

Fc1cccc(COc2ccc(Nc3ncnc4sc(C#CC5CCCCN5)cc34)cc2Cl)c1 (stereo not given)
active: growth inhibition [1] 100% | growth inhibition [4] 101%
inactive: inhibition [2] 30% | inhibition [3] 3% | outcome [5] | outcome [6] | outcome [7] | outcome [8]

CCOc1ccc(C(=O)Nc2nonc2-c2ccc(OC)c(OC)c2)cc1
active: growth inhibition [4] 95%
inactive: growth inhibition [1] 42% | inhibition [2] 7% | inhibition [3] 5% | outcome [5] | outcome [6] | outcome [7] | outcome [8]

COc1c(C2CCN(CCCCNC(=O)c3oc(-c4ccc(Cl)cc4)cc3CO)CC2)ccc2c1CCCC2
active: growth inhibition [1] 95% | inhibition [2] 80% | growth inhibition [4] 102%
inactive: inhibition [3] 4% | outcome [5] | outcome [6] | outcome [7] | outcome [8]

COc1cc(F)c2ncc(Cl)c(CCN3CCC(NCc4ccc5c(c4)NC(=O)CO5)CC3)c2c1
active: growth inhibition [1] 79% | growth inhibition [4] 95%
inactive: inhibition [2] 32% | inhibition [3] -2% | outcome [5] | outcome [6] | outcome [7] | outcome [8]

OC(Cn1ccnc1)(c1ccc(Cl)cc1Cl)C1CCCCC1 (stereo not given)
inactive: inhibition [2] 7% | inhibition [3] 7% | outcome [5] | outcome [6] | outcome [7] | outcome [8]
active: growth inhibition [1] 58% | growth inhibition [4] 98%

O=C(Nc1ccc(-c2ccccc2)cc1)Nc1cccc(Cn2ncc(N3CCNCC3)c(Cl)c2=O)c1
inactive: inhibition [2] 30% | inhibition [3] 5% | outcome [5] | outcome [6] | outcome [7] | outcome [8]
active: growth inhibition [1] 59% | growth inhibition [4] 100%

CN1CCC(N2CCN(Cc3cccc(-c4ccc(-c5nc6ccc(F)cc6[nH]5)cc4)c3)CC2)CC1
inactive: inhibition [3] 3% | outcome [5] | outcome [6] | outcome [7] | outcome [8]
active: growth inhibition [1] 100% | inhibition [2] 92% | growth inhibition [4] 100%

NC1=NC(c2ccccc2)(c2ccccn2)C(=O)N1CCCc1ccccc1 (stereo not given)
inactive: inhibition [2] -1% | inhibition [3] -2% | outcome [5] | outcome [6] | outcome [7] | outcome [8]
active: growth inhibition [1] 64% | growth inhibition [4] 85%

CCCCN(CCCC)Cc1cc2ccccc2cc1O
active: growth inhibition [1] 98% | growth inhibition [4] 100%
inactive: inhibition [2] 9% | inhibition [3] -6% | outcome [5] | outcome [6] | outcome [7] | outcome [8]

CCC(ON1C(N)=NC(N)=NC1(C)C)c1ccc(Cl)cc1 (stereo not given)
inactive: inhibition [3] 3% | outcome [5] | outcome [6] | outcome [7] | outcome [8]
active: growth inhibition [1] 90% | inhibition [2] 68% | growth inhibition [4] 91%

CCN(CC)CCN(Cc1ccc(-c2ccc(Cl)cc2)cc1)C(=O)Cn1c(CCc2cccc(F)c2F)nc(=O)c2ccccc21
inactive: inhibition [2] 45% | inhibition [3] -4% | outcome [5] | outcome [6] | outcome [7] | outcome [8]
active: growth inhibition [1] 75% | growth inhibition [4] 101%

COc1ccc(-c2cccc(NC(=O)c3cccc(C#N)c3)c2)cc1CNC(C)C
active: growth inhibition [1] 51% | growth inhibition [4] 101%
inactive: inhibition [2] 22% | inhibition [3] 0% | outcome [5] | outcome [6] | outcome [7] | outcome [8]

CC(C)CC(=O)N1CCNC[C@@H]1C(=O)NC1CC1
inactive: growth inhibition [1] -2% | inhibition [2] -7% | inhibition [3] -4% | outcome [5] | outcome [6] | outcome [7] | outcome [8]
active: growth inhibition [4] 82%

CCNc1cc(C)nc(Nc2ccc(NC(=O)c3ccc(OC)c(OC)c3)cc2)n1
active: growth inhibition [1] 65% | growth inhibition [4] 101%
inactive: inhibition [2] 19% | inhibition [3] 0% | outcome [5] | outcome [6] | outcome [7] | outcome [8]

CCOc1ccc(C(C)NC(=O)c2ccc(OC)c(Br)c2)cc1OCC (stereo not given)
active: growth inhibition [1] 100% | growth inhibition [4] 100%
inactive: inhibition [2] 9% | inhibition [3] 2% | outcome [5] | outcome [6] | outcome [7] | outcome [8]
